HP1b binding inh: HP1-beta chromodomain-methylated histone interaction inhibition. P83916. AlphaScreen HP1-beta / biotin-H3K9me3 peptide binding. Potency, µM (series often up to 114 µM), hits mostly inhibitors. actives 0.56% (n = 390,000). AID 540317; also: nearly all actives have a fitted effect of over 70% in size
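HP1-beta protein (50 nM final) preincubated 30 min at room temperature with biotinylated H3(1-18)K9me3 peptide (50 nM) in PBS pH 7.4, 0.01% Tween-20, then compound added for 30 min. AlphaScreen streptavidin donor/nickel chelate acceptor beads (10 ug/mL final), 30 min dark, luminescence read.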
Sfp inh: Sfp phosphopantetheinyl transferase inhibition; Biochemical Sfp PPTase activity, qHTS; actives 3.5% (n = 310,000); Potency, µM, most hits filed as inhibitors;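 also: the enzyme is Sfp with the accession as filed and its product quenches rhodamine fluorescence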
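Sfp 15 nM + cpd, 15 min RT; start w/ rhodamine-CoA 5 uM, BHQ-2-YbbR 12.5 uM (final); 50 mM Hepes pH 7.6, 10 mM MgCl2, 0.01% NP-40, 0.01% BSA; read 525/598 nm at 0 and 30 min.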
L3MBTL1 block: blocks human L3MBTL1; Q9Y468; AlphaScreen L3MBTL1–H3K9me1 peptide binding; actives 0.66% (n = 230,000); Potency, µM (titrated, usually from 57.1 µM), hits mostly inhibitors; also: nearly all actives have a fitted effect of over 60% in size
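L3MBTL1 (50 nM) pre-complexed 30 min with biotinylated H3(1-15)K9me1 peptide (75 nM), then compounds added for 30 min at room temperature; AlphaScreen streptavidin donor/nickel chelate acceptor beads (10 ug/mL final) read after 30 min dark incubation.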
JMJD2A Tudor inh: JMJD2A Tudor domain (human) inhibition; O75164; actives 4.4% (n = 390,000); Potency, µM (series often up to 114 µM), hits mostly inhibitors; AlphaScreen JMJD2A-Tudor / H3K4me3 peptide binding; AID 504339; also: nearly all actives have a fitted effect of over 50% in size
BAZ2B block: inhibitors of human BAZ2B bromodomain; Q9UIF8; AlphaScreen BAZ2B-H3K14Ac peptide displacement; Potency, µM (series often up to 114 µM), hits mostly inhibitors; actives 4.4% (n = 360,000); AID 504333; also: nearly all actives have a fitted effect of over 60% in size
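BAZ2B 50 nM plus b-H3(5-23)K14Ac 50 nM, PBS pH 7.4/0.01% Tween-20, 30 min RT; compound added (max 110 uM), 30 min RT; streptavidin donor/Ni-chelate acceptor beads 10 ug/mL final, 20 min dark; AlphaScreen read.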
G9a inh: inhibitors of human histone lysine methyltransferase G9a. Q96KQ7. G9a H3K9 monomethylation, AlphaScreen, 2 h. Potency, µM (series often up to 102 µM), usual class: inhibitors. actives 8.8% (n = 350,000). AID 504332; also: nearly all actives have a fitted effect of over 75% in size
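Chemiluminescent proximity detection of H3K9 monomethylation, read after 10 min bead incubation in the dark. Reaction: 20 nM G9a, 500 nM biotin-H3K9 peptide, 20 uM SAM cofactor, 2 h, room temperature, following 15 min enzyme-compound preincubation.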
Each line names hits and unclear results; the compound was inactive in the other large screens. Rows were chosen to be rich in hits. Some 12% of all compounds tested hit in one or more screens of this group. Calls follow the shape of the dose curve; as a rule, active = well fitted curve in the direction sought with a large enough effect; inconclusive = small, poorly fitted or top-dose-only effect, or another doubt; inactive = no such curve, though single readings can be large; an effect the other way counts as inactive or inconclusive.

Cc1ccc(-c2cc(=O)c3cc(F)ccc3[nH]2)cc1	none
CCn1c(SCC(=O)N/N=C/C=C\c2ccco2)nc2ccccc21	Sfp inh 10µM, L3MBTL1 block 32µM, JMJD2A Tudor inh inconclusive, BAZ2B block 45µM, G9a inh 16µM
CS(=O)(=O)Nc1cccc(-c2ccc3ncnc(N4CCOCC4)c3c2)c1	none (no result: HP1b binding inh, L3MBTL1 block, JMJD2A Tudor inh, BAZ2B block)
N#Cc1cccc(NC(=O)N2CC[C@@]3(CCCNC3)C2)c1	Sfp inh 79µM (no result: HP1b binding inh, L3MBTL1 block, JMJD2A Tudor inh, BAZ2B block)
CCOC(=O)c1[nH]c2cc(OC)c(OC)cc2c1N	Sfp inh 44.7µM, JMJD2A Tudor inh 56.2µM, G9a inh 3.16µM (no result: L3MBTL1 block)
CC(C)(C)OC(=O)N1CCC(c2c(C(=O)NCc3ccco3)cnn2-c2ccccc2)CC1	none (no result: Sfp inh, L3MBTL1 block)
COc1cccc(CNC(=O)C23CN(Cc4ccccc4)CC2C(c2ccc([N+](=O)[O-])cc2)=NO3)c1 (configuration not stated)	JMJD2A Tudor inh inconclusive, G9a inh 70.8µM
CN(C)c1ccc(-c2ccncc2)cc1	none (no result: HP1b binding inh, L3MBTL1 block, JMJD2A Tudor inh)
CC(C)=CCC1(CC=C(C)C)C(=O)C(C(=O)c2ccccc2)=C2OC(C)(C)CCC2(CC=C(C)C)C1=O (configuration not stated)	none (no result: HP1b binding inh, L3MBTL1 block, JMJD2A Tudor inh, BAZ2B block, G9a inh)
Cc1cc(=O)n(CC(=O)O)c2ccccc12	none
Cc1ccc(NC(=O)c2ccc3c(c2)NC(=O)c2ccccc2S3)cc1	none (no result: Sfp inh, L3MBTL1 block)
CSc1nc(=O)n2cccc(C)c2n1	none
COc1ccc(C(=O)Nc2ccc(N3CCOCC3)cc2)cc1S(=O)(=O)N1CCCC1	G9a inh 50µM (no result: Sfp inh)
O=C(CC(=O)NC1CCCCC1)N/N=C/c1ccccc1Cl	none
c1ccc(N/N=C(\Cc2ncc[nH]2)c2ccccc2)cc1	HP1b binding inh inconclusive, BAZ2B block inconclusive, G9a inh 2.8µM
Fc1ccccc1Cn1nnc2c(-n3ccnc3)ncnc21	JMJD2A Tudor inh 56.2µM
O=C1C2C3C=CC(CC3)C2C(=O)N1c1ccc(Cl)cc1 (configuration not stated)	none
COc1cccc(N2CCN(C(=O)c3ccc(CS(=O)c4ccccc4C)o3)CC2)c1 (configuration not stated)	JMJD2A Tudor inh inconclusive (no result: L3MBTL1 block)
COc1cccc(NC(=O)C2Cc3ccccc3CN2C(=O)c2ccco2)c1 (configuration not stated)	G9a inh 35µM (no result: L3MBTL1 block)
CCNC(=S)NNC(=O)c1cc(C)on1	Sfp inh 56µM
O=C(CS(=O)(=O)c1cccc2nsnc12)N1CCN(c2ccc(F)cc2)CC1	none (no result: Sfp inh, L3MBTL1 block)
CC(=O)c1ccc(NC2=C(N3CCOCC3)C(=O)c3ccccc3C2=O)cc1	HP1b binding inh 28µM, L3MBTL1 block inconclusive, JMJD2A Tudor inh 40µM, BAZ2B block 28µM (no result: G9a inh)
O=C(COC(=O)c1ccccc1C(=O)c1ccccc1)Nc1cccc([N+](=O)[O-])c1	JMJD2A Tudor inh inconclusive
O=C(C=NNc1ccccc1)c1ccccc1	JMJD2A Tudor inh inconclusive (no result: Sfp inh, L3MBTL1 block, BAZ2B block, G9a inh)
COc1ccc(CNC(=O)CSCc2cnn(-c3ccccc3)c2-n2cccc2)cc1	G9a inh 32µM (no result: L3MBTL1 block)
COc1ccccc1NC(=S)N1CCN(Cc2ccc3c(c2)OCO3)CC1	none
Cn1c(=O)c(C(=O)COC(=O)c2cc(-c3ccco3)nc3ccccc23)c(N)n(Cc2ccccc2)c1=O	Sfp inh 31.6µM, L3MBTL1 block inconclusive, BAZ2B block 44.7µM, G9a inh 8.91µM (no result: HP1b binding inh, JMJD2A Tudor inh)
C/C=C/c1ccc(OCC(O)CNCC(c2ccc(OC)cc2)N(C)C)c(OC)c1 (configuration not stated)	JMJD2A Tudor inh 22.4µM, BAZ2B block 17.8µM, G9a inh inconclusive (no result: L3MBTL1 block)
CC1=C(C)CS(=O)N(S(=O)(=O)c2ccc(Cl)cc2)C1 (configuration not stated)	Sfp inh 3.5µM, G9a inh 2.2µM
COc1ccccc1N1CCN(C(=O)Cn2c(=O)n3nc(-c4cccc(C)c4)nc3c3ccccc32)CC1	none (no result: Sfp inh, L3MBTL1 block)
Cc1ccc(S(=O)(=O)N2CCN(C(=O)c3ccc4ccccc4n3)CC2)c(C)c1	JMJD2A Tudor inh 35.5µM, BAZ2B block 50.1µM (no result: Sfp inh)
CCOC(=O)c1c(C)oc2c1c(CN1CCN(C(=O)OCC)CC1)c(O)c1ccccc12	JMJD2A Tudor inh inconclusive, BAZ2B block inconclusive, G9a inh 3.2µM
CCN(C(=O)CN1CCCCCC1)c1c(N)n(Cc2ccccc2)c(=O)[nH]c1=O	none (no result: Sfp inh, BAZ2B block, G9a inh)
